# Data as given in PubChem BioAssay.
# Results filed as inconclusive are left out. The list shows a part of the results. The source made the active and inactive calls.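 Rule for the calls, unless noted: active = GFP response above 150% of the DMSO control; inconclusive = Fewer than 70 cells counted for a yeast strain; inactive = the rest.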
# Columns and labels:
# [1] = yeast TOR pathway RPL19A-GFP modulators, primary screen, cell-based, S. cerevisiae, multiplex flow cytometry (AID 1862; in the data active = percent of DMSO control GFP below about 86%;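 note: lower values mimic rapamycin by blocking the RPL19A rise seen in DMSO cells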); conditions: S. cerevisiae RPL19A-GFP strain, flow cytometry fluorescence, 3 h; at 10 µM; stronger effect = lower value
# [2] = modulators of MEP2-GFP levels in yeast, primary screen, S. cerevisiae, multiplex flow cytometry (AID 1867;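 active = GFP response, as percent of the DMSO control, above the screen-wide mean plus 3 SD, about 139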;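 note: median GFP channel fluorescence of barcode-gated MEP2-GFP cells measured by flow cytometry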); conditions: S. cerevisiae MEP2-GFP strain, 3 h, at 10 µM, stronger effect = higher value, 100% means same as DMSO wells
# [3] = modulators of CIT2-GFP expression in yeast, primary screen, S. cerevisiae, GFP fusion, multiplex flow cytometry (AID 1870;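 active = percent response above a set limit, the screen-wide mean plus 3 SD, cut at about 130% in these data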;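 note: barcoded CIT2-GFP strain pooled with four other GFP strains with rapamycin as positive control; median GFP fluorescence per well over plate mean of DMSO wells so 100% = DMSO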); conditions: 3 h, at 10 µM, stronger effect = higher value
# [4] = modulators of LAP4-GFP expression in yeast, primary screen, S. cerevisiae, multiplex flow cytometry (AID 1873;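 active = GFP signal, as percent of the solvent control, above the screen mean plus 3 SD, about 149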); conditions: 3 h, at 10 µM, stronger effect = higher value
# [5] = modulators of AGP1-GFP expression in yeast TOR pathway, primary screen, cell-based, multiplex flow cytometry, S. cerevisiae (AID 1887;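 active = GFP signal above the screen-wide mean plus 3 SD, that is over about 124.5% of the solvent control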;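 note: AGP1-GFP fusion strain of S. cerevisiae within a five-strain barcoded multiplex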); conditions: 3 h, at 10 µM, stronger effect = higher value
# [6] = RPL19A-GFP modulators, yeast TOR pathway, confirmation, cell-based, S. cerevisiae, flow cytometry, cherry picks, mother/daughter gates (AID 2270;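 active = GFP response below 50% of the DMSO control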); conditions: S. cerevisiae RPL19A-GFP strain, 3 h, at 10 µM, stronger effect = lower value, 100 = same GFP as DMSO wells
# [7] = LAP4-GFP expression modulators in yeast, confirmation, cell-based, cherry picks, flow cytometry, mother/daughter gates (AID 2271;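 active = GFP response above 150% of the DMSO control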;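 note: ratio of sample to DMSO plate mean so 100% equals DMSO level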); conditions: S. cerevisiae LAP4-GFP strain, 3 h, at 10 µM, stronger effect = higher value, 100 means same as DMSO control
# [8] = modulators of MEP2-GFP levels in yeast, confirmation, S. cerevisiae, flow cytometry GFP, cherry picks (AID 2272);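 note: ratio of well signal to plate DMSO mean so 100% equals DMSO level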; conditions: S. cerevisiae MEP2-GFP strain, 3 h, at 10 µM, stronger effect = higher value
# [9] = modulators of CIT2-GFP expression in yeast, confirmation, S. cerevisiae, GFP fusion, cherry picks, mother/daughter gates (AID 2274;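 active = GFP response above 150% of the DMSO level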); conditions: S. cerevisiae CIT2-GFP strain, flow cytometry, 3 h, at 10 µM, stronger effect = higher value
# [10] = inhibitors of CD8+ T cell-vesicle binding, pilot screen, LFA-1/ICAM-1 modulator project, MLPCN validation set, flow cytometry (AID 2523;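 active = response below a set limit, under 55% cells CD8-positive and vesicle-bound, and CD8 cells' 90th-percentile brightness under 279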;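 for vesicle binding response: mean PE anti-B7-1 fluorescence of CD8+ cells relative to row control; 100% = QL9-loaded vesicles with DMSO vehicle in the same plate row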); conditions: 2C mouse CD8+ T cells, at 7 µM, stronger effect = lower value; double positive events: measured here: CD8+/vesicle+ event percentage
# [11] = disruption of biotin probe capture by avidin, counter-screen for RGS protein interaction modulators, biochemical, flow cytometry, bead-based (AID 1783;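 active = inhibition above 50%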;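 note: median green fluorescence of gated singlet beads compared with DMSO control wells; 0% = DMSO wells and 100% = complete loss of bead fluorescence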); conditions: streptavidin beads, fluorescein-biotin binding; at 10 µM, stronger effect = higher value
# [12] = molecular target: Guanine nucleotide-binding protein G(o) subunit alpha (Homo sapiens) (UniProt P09471); experiment: RGS8-Galphao binding modulators, confirmation, biochemical, multiplexed bead flow cytometry, single concentration (AID 1836; in the data active = binding response below about 72% or above about 130%; inactive = in between;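 note: Galphao activated as GDP AlF4 complex before binding bead RGS8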); conditions: bead-based flow cytometry RGS8-Galphao binding, fluorescence; at 10 µM; actives lie on both sides
# [13] = molecular target: Guanine nucleotide-binding protein G(o) subunit alpha (Homo sapiens) (UniProt P09471); experiment: RGS7-Galphao binding modulators, confirmation, biochemical, multiplexed bead flow cytometry, single concentration (AID 1837; in the data active = response below about 75% or above about 130%; inactive = in between;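 note: fluorescent Galphao activated with GDP and aluminum fluoride binding bead-coupled RGS7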); conditions: bead-based flow cytometry RGS7-Galphao binding; at 10 µM; actives lie on both sides
# [14] = molecular target: Regulator of G-protein signaling 16 (Homo sapiens) + Guanine nucleotide-binding protein G(o) subunit alpha (Homo sapiens) (UniProt O15492+P09471); experiment: modulators of RGS16-Galphao protein binding, confirmation, biochemical, single concentration, multiplexed bead flow cytometry (AID 1838; in the data active = response below about 74% or above about 130%; inactive = in between;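 note: Galphao activated as the GDP aluminium fluoride complex binding bead-coupled RGS16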); conditions: bead-based flow cytometry, at 10 µM, actives lie on both sides
# [15] = molecular target: Guanine nucleotide-binding protein G(o) subunit alpha (Homo sapiens) (UniProt P09471); experiment: modulators of RGS4-Galphao protein binding, confirmation, biochemical, single concentration, multiplexed bead flow cytometry (AID 1840; in the data active = binding response below about 74% or above about 130%; inactive = in between); conditions: at 10 µM, actives lie on both sides
# [16] = molecular target: Guanine nucleotide-binding protein G(o) subunit alpha (Homo sapiens) + Regulator of G-protein signaling 19 (Homo sapiens) (UniProt P09471+P49795); experiment: regulators of RGS19-Galphao binding, confirmation, biochemical, single point, multiplexed bead flow cytometry (AID 1841; in the data active = response below about 50% or above about 160%; inactive = in between;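 note: 100% = no compound control and 0% = blank background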); conditions: bead-based flow cytometry RGS19-Galphao binding; at 10 µM; actives lie on both sides
# [17] = measured here: daughter cell gate
# [18] = measured here: mother cell gate
# [19] = measured here: daughter cell gate response
# [20] = measured here: mother cell gate response
# Chain of Guanine nucleotide-binding protein G(o) subunit alpha (Homo sapiens) (P09471 whole entry, looked up): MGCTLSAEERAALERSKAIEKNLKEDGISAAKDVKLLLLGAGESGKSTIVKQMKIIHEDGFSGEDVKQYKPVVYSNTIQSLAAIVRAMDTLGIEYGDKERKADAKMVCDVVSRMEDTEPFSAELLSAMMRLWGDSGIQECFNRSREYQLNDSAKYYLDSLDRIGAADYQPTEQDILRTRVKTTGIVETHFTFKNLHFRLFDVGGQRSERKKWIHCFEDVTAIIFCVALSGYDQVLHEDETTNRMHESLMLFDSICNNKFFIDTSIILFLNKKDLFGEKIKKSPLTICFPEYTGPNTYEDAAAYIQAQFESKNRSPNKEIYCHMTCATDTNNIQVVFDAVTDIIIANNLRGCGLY
# Chain of Regulator of G-protein signaling 16 (Homo sapiens) + Guanine nucleotide-binding protein G(o) subunit alpha (Homo sapiens) (O15492 whole entry, looked up): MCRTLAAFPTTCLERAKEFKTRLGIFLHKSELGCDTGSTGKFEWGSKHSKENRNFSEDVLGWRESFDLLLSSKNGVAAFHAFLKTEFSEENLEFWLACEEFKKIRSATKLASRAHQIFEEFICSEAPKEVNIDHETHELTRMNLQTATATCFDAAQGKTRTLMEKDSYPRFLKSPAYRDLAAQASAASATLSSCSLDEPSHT
# Chain of Regulator of G-protein signaling 16 (Homo sapiens) + Guanine nucleotide-binding protein G(o) subunit alpha (Homo sapiens) (P09471 whole entry, looked up): as the sequence (P09471 whole entry, looked up) above
# Chain of Guanine nucleotide-binding protein G(o) subunit alpha (Homo sapiens) + Regulator of G-protein signaling 19 (Homo sapiens) (P09471 whole entry, looked up): as above
# Chain of Guanine nucleotide-binding protein G(o) subunit alpha (Homo sapiens) + Regulator of G-protein signaling 19 (Homo sapiens) (P49795 whole entry, looked up): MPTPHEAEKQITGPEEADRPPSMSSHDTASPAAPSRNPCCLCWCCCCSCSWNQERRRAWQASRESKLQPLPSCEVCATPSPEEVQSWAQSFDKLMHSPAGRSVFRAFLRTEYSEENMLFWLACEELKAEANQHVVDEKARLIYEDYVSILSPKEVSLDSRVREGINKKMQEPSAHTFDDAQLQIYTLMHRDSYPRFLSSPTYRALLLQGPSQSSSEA
smiles,measurement,setting,value
c1ccc2c(c1)CCOC2CNCCCN1CCCCC1 (stereo not given),percent of DMSO control GFP,[1],92% (inactive)
same,GFP response vs DMSO,[2],142% (active)
same,percent response of DMSO control,[3],126% (active)
same,GFP response vs DMSO,[4],98% (inactive)
same,"GFP response, % of DMSO",[5],113% (inactive)
same,GFP response vs DMSO,[6],101% (inactive)
same,GFP response vs DMSO,[6]; [17],101%
same,GFP response vs DMSO,[6]; [18],102%
same,GFP response relative to DMSO,[7],92.6% (inactive)
same,GFP response relative to DMSO,[7]; [19],97.2%
same,GFP response relative to DMSO,[7]; [20],94.2%
same,GFP response vs DMSO,[8],100% (inactive)
same,"GFP response, % of DMSO",[9],108% (inactive)
same,"GFP response, % of DMSO",[9]; [17],105%
same,"GFP response, % of DMSO",[9]; [18],113%
same,double positive events,[10],52.2%
same,vesicle binding response,[10],279% (inactive)
Cc1ncoc1C(=O)NCCC(c1ccccc1)c1ccccc1,inhibition,[11],0.1% (inactive)
same,binding response (% of control),[12],101% (inactive)
same,response (percent of control binding),[13],110% (inactive)
same,response (% of control binding),[14],101% (inactive)
same,binding response (% of control),[15],103% (inactive)
same,response (percent of control binding),[16],111% (inactive)
c1cnc2c(c1)ccc1cccnc12,percent of DMSO control GFP,[1],98.9% (inactive)
same,GFP response vs DMSO,[2],107% (inactive)
same,percent response of DMSO control,[3],96.4% (inactive)
same,GFP response vs DMSO,[4],174% (active)
same,"GFP response, % of DMSO",[5],117% (inactive)
same,GFP response vs DMSO,[6],101% (inactive)
same,GFP response vs DMSO,[6]; [17],100%
same,GFP response vs DMSO,[6]; [18],100%
same,GFP response relative to DMSO,[7],116% (inactive)
same,GFP response relative to DMSO,[7]; [19],116%
same,GFP response relative to DMSO,[7]; [20],117%
same,GFP response vs DMSO,[8],112% (inactive)
same,"GFP response, % of DMSO",[9],111% (inactive)
same,"GFP response, % of DMSO",[9]; [17],117%
same,"GFP response, % of DMSO",[9]; [18],107%
same,double positive events,[10],59.5%
same,vesicle binding response,[10],192% (inactive)
